Compound activity deposited in PubChem BioAssay by National Center for Advancing Translational Sciences (NCATS).
An excerpt weighted towards active compounds, which were near 9.9% of everything screened.
KB-V1 cytotox: kills drug-selected multidrug resistant KB-V1 cells; KB-V1 MDR cells viability, CellTiter-Glo, 72 h; Potency, µM (doses to about 46.1 µM), most hits filed as cytotoxic; actives 3.4% (n = 400,000); AID 1347076; note: nearly all actives have a fitted effect of over 60% in size
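Cytotoxicity toward P-gp-expressing KB-V1 cells was determined as loss of CellTiter-Glo luminescence after 72 h at 37 degrees C. Compounds were tested in quantitative HTS format across a concentration range, with curves fitted to normalized data.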
KB-3-1 tox: KB-3-1 parental cell cytotoxicity; Potency, µM (titrated, usually from 46.1 µM), most hits filed as cytotoxic; KB-3-1 viability, CellTiter-Glo ATP luminescence, 72 h; actives 1.4% (n = 400,000); AID 1347075; note: nearly all actives have a fitted effect of over 60% in size
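Cytotoxicity in the drug-sensitive parental line KB-3-1 was scored as loss of CellTiter-Glo luminescence following 72 h incubation with compound. Values come from curve fitting of normalized concentration-response data.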
MCF10A rerep: induces DNA re-replication in MCF 10a normal breast cells; MCF 10A DNA re-replication, Hoechst nuclear intensity, 48 h; Potency, µM (doses to about 46.1 µM), most hits filed as activators; AID 624296; actives 2.9% (n = 350,000); note: nearly all actives have a fitted effect of over 50% in size
SW480 rerep: DNA re-replication induction in SW480 cells. SW480 DNA re-replication, Hoechst DNA content imaging, 48 h. Potency, µM (top dose mostly 46.1 µM), actives largely listed as activators. actives 1.8% (n = 340,000). AID 624297; note: nearly all actives have a fitted effect of over 55% in size
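250 cells/well; 23 nL cpd via pin tool; 48 hr, 37 C, 5% CO2; Hoechst 40 min; imager read of total nuclear intensity, ex 405/em 500-530 nm.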
IL-1B inflam inh: inflammasome signaling inhibition, IL-1 beta readout | THP-1 LPS/ATP IL-1B secretion, AlphaLISA, 16 h; stronger effect = lower value | activity change, % at 57.5 µM | actives 4.7% (n = 360,000); in the data active = activity change below about -50%; inconclusive = mostly about -30% to -49%
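THP-1 cells pretreated 1 hr with compounds (up to 57.5 uM final), then stimulated with LPS (250 ng/mL final) plus ATP (1.25 mM final); secreted IL-1B measured by AlphaLISA after 16 hr, decreased signal indicating inhibition.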
Of the large screens only hits and unclear results are named; the others gave an inactive call; ! = a repeat was not active. Unless noted, calls come from the whole dose curve; as a rule, active = well fitted curve in the direction sought with a large enough effect; inconclusive = small, poorly fitted or top-dose-only effect, or another doubt; inactive = no such curve, though single readings can be large; an effect the other way counts as inactive or inconclusive.

CCCCCCCCCC(=O)N/N=C/c1ccc(C)s1	MCF10A rerep 16µM, SW480 rerep inconclusive
CC(C)[C@H](NC(=O)c1ccccc1F)C(=O)OCCN1C(=O)c2ccccc2C1=O	KB-V1 cytotox 14.6µM
CSc1ccc(CN2CCC(C(=O)NCc3ccc(C)cc3)CC2)cc1	MCF10A rerep inconclusive
Cc1nn(-c2ccccc2)c2c1CC(=O)Nc1ccccc1-2	KB-V1 cytotox 1.6µM, KB-3-1 tox 0.65µM, MCF10A rerep 1.3µM, SW480 rerep 1.5µM
O=C(NCc1ccccc1)C1Nc2ccc(OC(F)(F)F)cc2C2C=CCC12 (stereo not drawn)	MCF10A rerep inconclusive
O=C(O)c1cccc2c1C(=O)c1ccccc1C2=O	none
COc1ccc2nc(C)cc(SCC(=O)N/N=C/c3cccc4ccccc34)c2c1	KB-V1 cytotox 5.8µM, KB-3-1 tox inconclusive, MCF10A rerep 3.66µM, SW480 rerep 4.61µM, IL-1B inflam inh -56.3
CCCCn1c(Oc2cccc(C(=O)OC)c2)nc2c1c(=O)n(C)c(=O)n2C	none (no result: MCF10A rerep, SW480 rerep, IL-1B inflam inh)
O=C1/C(=C/c2ccco2)SC(=S)N1CCC(=O)N1CCCCC1CCO (stereo not drawn)	KB-3-1 tox inconclusive, IL-1B inflam inh -75.8
O=C(Nc1ccc(N2CCOCC2)c(Cl)c1)c1ccccc1Cl	IL-1B inflam inh inconclusive
C=C(C)COc1ccc(-c2[nH]ncc2Oc2ccccc2OCC)c(O)c1	KB-3-1 tox inconclusive, MCF10A rerep 16.4µM, SW480 rerep inconclusive, IL-1B inflam inh -63.0
Cc1ccc(CNC(=O)C2CCN(Cc3nc(-c4ccccc4C)oc3C)CC2)cc1	none (no result: MCF10A rerep, SW480 rerep, IL-1B inflam inh)
COc1ccc(C(=O)Nc2ccc(S(=O)(=O)N3CCOCC3)cc2)cc1[N+](=O)[O-]	KB-V1 cytotox inconclusive, MCF10A rerep 4.6µM, IL-1B inflam inh inconclusive
O=[N+]([O-])c1ccc(COn2nnc3ccccc32)cc1	none
O=C(NN1CCOCC1)c1cccc2ccccc12	KB-V1 cytotox inconclusive
CSc1ccccc1CNc1nc(NCC2CC2)nc2ccsc12	IL-1B inflam inh -105.7 (no result: MCF10A rerep, SW480 rerep)
O=C(O)c1ccc(CN2C(=O)c3cccc4c([N+](=O)[O-])ccc(c34)C2=O)cc1	KB-V1 cytotox inconclusive, KB-3-1 tox inconclusive, MCF10A rerep 5.8µM, SW480 rerep 5.8µM, IL-1B inflam inh -99.5
COc1ccc(C(=O)OCC(=O)Nc2ccc3[nH]c(=O)[nH]c3c2)cc1	KB-V1 cytotox inconclusive
O=C(c1ccccc1)c1cc(Cl)ccc1N1C(=O)C=CC1=O	MCF10A rerep inconclusive, SW480 rerep 18µM, IL-1B inflam inh -80
CCCC(=O)N1CCN(c2ccc(NC(=O)c3ccc(OCC)c([N+](=O)[O-])c3)cc2)CC1	KB-V1 cytotox 12µM
O=C(CN1CCN(Cc2ccc(Cl)cc2)CC1)N/N=C/C=C/c1ccccc1[N+](=O)[O-]	KB-3-1 tox 21µM, MCF10A rerep inconclusive
O=C(N/N=C/c1sc(N2CCOCC2)nc1-c1ccccc1)c1cccc(S(=O)(=O)N2CCOCC2)c1	KB-3-1 tox 4.11µM, MCF10A rerep inconclusive, SW480 rerep 20.6µM
Cc1cc(NC(=O)CSCC(=O)Nc2cc(Cl)ccc2N2CCN(C)CC2)no1	none
COc1ccc(CN2CCN(C(=O)CC(C)C)CC2)cc1Br	KB-3-1 tox inconclusive
Cc1cccc(N2CCN(C(=S)Nc3ccc4nc5n(c(=O)c4c3)CCCCC5)CC2)c1C	KB-V1 cytotox inconclusive, KB-3-1 tox inconclusive, MCF10A rerep 23µM, SW480 rerep inconclusive
CC(C)(C)c1cc(NC(=O)c2cccs2)no1	SW480 rerep inconclusive, IL-1B inflam inh -51.3
Cc1ccc(NC(=O)CN2CCC(Cc3ccccc3)CC2)cc1S(=O)(=O)N(C)C	KB-V1 cytotox inconclusive, MCF10A rerep inconclusive, SW480 rerep 11.6µM, IL-1B inflam inh -54.1
CCn1cc(C(=O)NC(C)C23CC4CC(CC(C4)C2)C3)cn1 (stereo not drawn)	KB-V1 cytotox inconclusive
Fc1ccc(C(CCNCc2ccccn2)c2ccc(Cl)cc2)cc1 (stereo not drawn)	MCF10A rerep inconclusive, IL-1B inflam inh -90
CCc1cc(C(=O)N2CCCC(C(=O)c3cccc4ccccc34)C2)n(C)n1 (stereo not drawn)	KB-V1 cytotox 5.2µM, KB-3-1 tox 21µM
CC(C)Oc1ccc(CN2CCC(n3nccc3NC(=O)C3CC3)CC2)cc1	none (no result: KB-V1 cytotox, KB-3-1 tox)
